Measured values: PubChem BioAssay (Tox21)
Records with an inconclusive call do not appear. Entries that show only a call come without a potency. Some structures have more than one record in an assay (separate samples or runs), and their calls can disagree. Active and inactive are the calls of the source. Unless noted, calls come from the whole dose curve.

Key:
[1] = molecular target: Gonadotropin-releasing hormone receptor (Homo sapiens) (UniProt P30968); assay: Human gonadotropin-releasing hormone receptor (GnRHR) small molecule agonists, calcium flux assay in GnRHR-HEK293 cells (AID 1920063); note: nearly all actives have a fitted effect of over 35% in size
Sequence of Gonadotropin-releasing hormone receptor (Homo sapiens) (P30968 whole entry, looked up): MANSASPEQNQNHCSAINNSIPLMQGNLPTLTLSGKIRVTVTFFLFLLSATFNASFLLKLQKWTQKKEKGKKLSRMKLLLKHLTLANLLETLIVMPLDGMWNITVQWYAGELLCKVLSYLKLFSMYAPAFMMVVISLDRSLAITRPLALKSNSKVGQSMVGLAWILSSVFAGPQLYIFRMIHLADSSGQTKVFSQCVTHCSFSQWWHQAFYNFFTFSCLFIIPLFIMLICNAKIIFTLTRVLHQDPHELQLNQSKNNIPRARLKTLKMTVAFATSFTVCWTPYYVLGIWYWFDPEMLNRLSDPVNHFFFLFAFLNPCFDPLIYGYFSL
Summary of the method: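 GnRHR-HEK293, 1500 cells/well, 18 h 37 C/5% CO2; Ca dye 1 h 37 C; cpd pinned (DMSO), agonist mode; kinetic FL 480/540, 3 min, 1 s reads; 15 conc, n=3.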

[2] = molecular target: KiSS-1 receptor (Homo sapiens) (UniProt Q969F8); assay: Human kisspeptin (KISS1R) small molecule agonists, calcium flux assay in KISS1R-HEK293 cells (AID 1920064; active = well fitted activation curve with a large enough effect in the repeat runs)
Sequence of KiSS-1 receptor (Homo sapiens) (Q969F8 whole entry, looked up): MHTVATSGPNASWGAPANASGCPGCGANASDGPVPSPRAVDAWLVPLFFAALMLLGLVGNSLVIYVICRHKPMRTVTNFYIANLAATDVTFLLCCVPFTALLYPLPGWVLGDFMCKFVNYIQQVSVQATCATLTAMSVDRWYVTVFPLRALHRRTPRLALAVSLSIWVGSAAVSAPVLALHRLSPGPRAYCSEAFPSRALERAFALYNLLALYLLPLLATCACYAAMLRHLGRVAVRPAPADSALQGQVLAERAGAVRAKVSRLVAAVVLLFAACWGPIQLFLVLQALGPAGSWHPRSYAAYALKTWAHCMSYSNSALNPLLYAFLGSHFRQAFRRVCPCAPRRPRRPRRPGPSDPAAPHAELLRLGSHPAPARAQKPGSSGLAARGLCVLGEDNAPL
Summary of the method: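 Stable human KISS1R HEK293 line; 18 h plating, 37 C/5% CO2; calcium dye 1 h 37 C; compound pin transfer; kinetic fluorescence Ex/Em 480/540, 3 min.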

[3] = G protein-coupled receptor (GPCR) small molecule agonists, calcium flux assay: HEK293 wild type cell line counter screen (AID 1920065)
Summary of the method: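 Kinetic fluorescence at Ex/Em 480/540, recorded every second over 3 min, served as the read-out after compound addition. Each compound was tested at 15 concentrations in triplicate on cells pre-loaded with calcium dye for 1 h.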

[4] = p53 small molecule agonists, cell-based qHTS assay with human liver microsomes (AID 1963577);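 note: p53 response element beta-lactamase reporter cells with liver microsomes plus NADPH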
Summary of the method: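 HLM-supplemented p53RE-bla reporter assay: 16 h compound exposure at 37 C, microsomes and NADPH each 0.5 mg/mL final, read by fluorescence intensity.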

[5] = p53 small molecule agonists, cell-based qHTS assay with rat liver microsomes (AID 1963578)
Summary of the method: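 Quantitative HTS of the Tox21 10K library: p53RE-bla cells, rat liver microsomes plus NADPH at 0.5 mg/mL final each, 16 h at 37 C, beta-lactamase fluorescence detection.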

[6] = p53 small molecule agonists, cell-based qHTS assay with human liver microsomes: qHTS cell viability counter screen (AID 1963579); note: nearly all actives have a fitted effect of over 45% in size; note: potency is the fitted concentration of half-maximal effect
Summary of the method: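 Viability of p53RE-bla cells is measured as CellTiter-Glo luminescence following a 16 h, 37 C incubation with compound, liver microsomes from human donors and NADPH.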

[7] = p53 small molecule agonists, cell-based qHTS assay with rat liver microsomes: qHTS cell viability counter screen (AID 1963580); note: nearly all actives have a fitted effect of over 45% in size; note: potency is the fitted concentration of half-maximal effect
Summary of the method: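 Viability is assessed in parallel with the p53 reporter read: HCT-116 p53RE-bla cells receive compounds plus rat microsomes and NADPH (0.5 mg/mL final apiece), incubate 16 h at 37 C, and then CellTiter-Glo luminescence is recorded.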

[8] = p53 small molecule agonists, cell-based qHTS assay: qHTS cell viability counter screen (AID 1963581); note: nearly all actives have a fitted effect of over 45% in size
Summary of the method: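 HCT-116 p53RE-bla cells, 4,000/well, plated 5 h before compound pin transfer; 16 h at 37 C; bla substrate 2 h RT; then CellTiter-Glo, 30 min RT, luminescence.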

[9] = p53 small molecule agonists, cell-based qHTS assay (AID 1963582; active = well fitted activation curve with a large enough effect in the signal ratio in the repeat runs, not every such curve was filed as active; the % refers to the signal ratio)
Summary of the method: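 Reporter line: p53RE-bla. Pre-incubation 5 h, 37 C, 5% CO2; compound (DMSO, pin tool) 16 h, 37 C; B/G FRET substrate 2 h RT; fluorescence intensity read.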

[10] = molecular target: 5-hydroxytryptamine receptor 2A (Homo sapiens) (UniProt P28223); assay: 5-hydroxytryptamine receptor 2A (HTR2A) small molecule agonists, cell-based qHTS assay (AID 1963587); note: nearly all actives have a fitted effect of over 30% in size
Sequence of 5-hydroxytryptamine receptor 2A (Homo sapiens) (P28223 whole entry, looked up): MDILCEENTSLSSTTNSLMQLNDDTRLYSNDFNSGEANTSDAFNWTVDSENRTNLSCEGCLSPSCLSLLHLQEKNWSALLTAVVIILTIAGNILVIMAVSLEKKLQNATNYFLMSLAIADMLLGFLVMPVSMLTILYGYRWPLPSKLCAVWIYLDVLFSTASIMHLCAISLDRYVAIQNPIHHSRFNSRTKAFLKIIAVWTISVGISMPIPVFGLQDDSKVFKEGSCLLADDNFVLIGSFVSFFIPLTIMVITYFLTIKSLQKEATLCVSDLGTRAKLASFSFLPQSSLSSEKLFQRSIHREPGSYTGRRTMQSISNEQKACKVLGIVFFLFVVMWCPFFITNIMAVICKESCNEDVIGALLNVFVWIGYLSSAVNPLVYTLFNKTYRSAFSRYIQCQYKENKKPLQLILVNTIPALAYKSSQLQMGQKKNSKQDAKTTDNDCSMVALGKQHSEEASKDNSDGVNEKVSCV
Summary of the method: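 CHO cells stably expressing human HTR2A, plated 18 h, loaded with calcium dye 1 h at 37 C. Agonist mode: compounds added and intracellular calcium fluorescence recorded kinetically for 2 min at 1 sec intervals.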

[11] = molecular target: Muscarinic acetylcholine receptor M1 (Homo sapiens) (UniProt P11229); assay: Cholinergic receptor muscarinic 1 (CHRM1) small molecule antagonists, cell-based qHTS assay (AID 1963588); note: nearly all actives have a fitted effect of over 40% in size
Sequence of Muscarinic acetylcholine receptor M1 (Homo sapiens) (P11229 whole entry, looked up): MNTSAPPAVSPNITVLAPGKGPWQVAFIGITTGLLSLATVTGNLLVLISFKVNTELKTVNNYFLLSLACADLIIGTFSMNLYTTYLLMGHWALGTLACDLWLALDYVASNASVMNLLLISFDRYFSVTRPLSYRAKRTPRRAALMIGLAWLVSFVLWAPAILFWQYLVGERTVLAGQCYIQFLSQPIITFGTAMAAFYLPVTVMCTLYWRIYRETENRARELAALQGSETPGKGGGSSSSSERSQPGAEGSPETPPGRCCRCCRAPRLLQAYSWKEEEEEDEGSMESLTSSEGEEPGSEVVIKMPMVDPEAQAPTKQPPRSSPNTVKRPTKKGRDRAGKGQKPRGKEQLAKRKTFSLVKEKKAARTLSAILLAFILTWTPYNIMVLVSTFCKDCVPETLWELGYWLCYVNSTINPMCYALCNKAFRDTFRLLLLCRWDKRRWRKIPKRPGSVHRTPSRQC
Summary of the method: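 CHRM1-CHO calcium-flux assay, antagonist mode. Cells were seeded 18 h, dye-loaded 1 h at 37 C and given compound for 5 min at RT, then acetylcholine was added at 50nM. FDSS fluorescence was read 3 min; 15 concentrations, three runs.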

[12] = molecular target: Muscarinic acetylcholine receptor M1 (Homo sapiens) (UniProt P11229); assay: Cholinergic receptor muscarinic 1 (CHRM1) small molecule agonists, cell-based qHTS assay (AID 1963589); note: nearly all actives have a fitted effect of over 35% in size
Summary of the method: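 Human M1 in stable CHO line; 18 h plating, 1 h dye load 37 C; cpd added (agonist mode); Ca2+ fluorescence kinetic read, 1 s intervals; 15 conc, 3 runs.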

[13] = cAMP Responsive Elements (CRE) small molecule agonists, cell-based qHTS assay (AID 1963590)
Summary of the method: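 HEK 293T CRE-bla, 2,000 cells/well, 18 h preincubation 37 C/5% CO2; cpds (DMSO) pinned, 3 h; LiveBLAzer B/G FRET substrate, 2 h RT.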

[14] = cAMP Responsive Elements (CRE) small molecule antagonists, cell-based qHTS assay (AID 1963591; active = well fitted inhibition curve with a large enough effect in the signal ratio in the repeat runs, not every such curve was filed as active; the % refers to the signal ratio)
Summary of the method: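 Beta-lactamase reporter read by FRET substrate (LiveBLAzer B/G) after 2 h at room temperature. CRE-bla HEK293T cells had received compound plus 0.25 uM (final) NKH477 for 3 h at 37 °C.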

[15] = molecular target: Beta-2 adrenergic receptor (Homo sapiens) (UniProt P07550); assay: Adrenergic beta2 receptor (ADRB2) small molecule antagonists, cell-based qHTS assay (AID 1963592); note: nearly all actives have a fitted effect of over 50% in size; note: potency is the fitted concentration of half-maximal effect
Sequence of Beta-2 adrenergic receptor (Homo sapiens) (P07550 whole entry, looked up): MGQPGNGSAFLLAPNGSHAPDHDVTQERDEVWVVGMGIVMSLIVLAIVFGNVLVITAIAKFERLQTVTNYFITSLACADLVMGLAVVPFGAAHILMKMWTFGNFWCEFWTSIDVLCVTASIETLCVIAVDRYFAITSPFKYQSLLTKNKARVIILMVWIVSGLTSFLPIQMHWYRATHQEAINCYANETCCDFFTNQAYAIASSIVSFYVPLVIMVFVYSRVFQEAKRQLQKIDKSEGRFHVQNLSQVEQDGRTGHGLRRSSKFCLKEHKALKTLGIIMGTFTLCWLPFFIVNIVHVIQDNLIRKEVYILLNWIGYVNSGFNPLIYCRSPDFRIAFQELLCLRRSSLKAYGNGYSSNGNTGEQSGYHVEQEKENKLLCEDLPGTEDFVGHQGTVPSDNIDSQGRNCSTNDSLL
Summary of the method: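 Cells (CHO, stable ADRB2 overexpression) incubated 18-20hr at 37C; compounds added from DMSO; agonist mix (1nM isoproterenol, 100uM IBMX, 25uM Ro-20-1724) added; 0.5hr RT; d2-cAMP and anti-cAMP-cryptate added; 1hr RT; 665/615 nm read.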

[16] = molecular target: Beta-2 adrenergic receptor (Homo sapiens) (UniProt P07550); assay: Adrenergic beta2 receptor (ADRB2) small molecule agonists, cell-based qHTS assay (AID 1963593);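 note: CHO cells stably overexpressing human ADRB2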
Summary of the method: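 CHO cells stably over-expressing ADRB2 were plated overnight at 37C, then dosed with compounds plus a stimulation mix containing 100uM IBMX and 25uM Ro-20-1724 for 0.5hr at room temperature. cAMP was measured by HTRF competition, 1hr.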

[17] = molecular target: D(2) dopamine receptor (Homo sapiens) (UniProt P14416); assay: Dopamine D2 receptor (DRD2) small molecule agonists, cell-based qHTS assay (AID 1963594); note: nearly all actives have a fitted effect of over 35% in size
Sequence of D(2) dopamine receptor (Homo sapiens) (P14416 whole entry, looked up): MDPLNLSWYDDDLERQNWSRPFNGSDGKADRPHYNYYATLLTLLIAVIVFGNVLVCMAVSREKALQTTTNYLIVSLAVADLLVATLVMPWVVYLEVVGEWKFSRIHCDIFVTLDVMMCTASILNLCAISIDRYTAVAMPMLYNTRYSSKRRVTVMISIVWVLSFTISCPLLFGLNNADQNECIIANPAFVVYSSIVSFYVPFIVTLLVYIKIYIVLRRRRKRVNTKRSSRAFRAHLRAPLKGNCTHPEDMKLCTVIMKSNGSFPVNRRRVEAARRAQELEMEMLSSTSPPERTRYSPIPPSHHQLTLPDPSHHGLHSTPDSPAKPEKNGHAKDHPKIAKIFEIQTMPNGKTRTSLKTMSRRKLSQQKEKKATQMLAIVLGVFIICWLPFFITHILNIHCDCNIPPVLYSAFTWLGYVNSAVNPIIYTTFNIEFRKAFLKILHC
Summary of the method: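 HEK293 cells stably expressing human DRD2, pre-treated with PDE inhibitor Ro20-1724 (0.1 mM final) and compound 10 min at room temperature, then stimulated with NKH477 (200nM […]) for 30 min. cAMP read by HTRF (665/620 nm).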

[18] = molecular target: D(2) dopamine receptor (Homo sapiens) (UniProt P14416); assay: Dopamine D2 receptor (DRD2) small molecule antagonists, cell-based qHTS assay (AID 1963595; active = well fitted inhibition curve with a large enough effect in the signal ratio in the repeat runs, with a control signal flat; the % refers to the signal ratio)
Summary of the method: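 HTRF cAMP read-out at 665 and 620 nm emission (340 nm excitation). Antagonist mode: compounds were tested against 12 nM quinpirole in DRD2-HEK293 cells, with 200 nM NKH477 raising cAMP and 0.1 mM Ro20-1724 blocking its breakdown.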

[19] = molecular target: 5-hydroxytryptamine receptor 2A (Homo sapiens) (UniProt P28223); assay: 5-hydroxytryptamine receptor 2A (HTR2A) small molecule antagonists, cell-based qHTS assay (AID 1963586); note: nearly all actives have a fitted effect of over 45% in size
Summary of the method: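 Antagonist-mode intracellular calcium assay: DOI (4 nM) added after 5 min compound pre-incubation at room temperature to dye-loaded HTR2A-CHO cells. Fluorescence followed for 3 min, sampled every second.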

| Compound | Potency [1] | Potency [2] | Potency [3] | Potency [4] | Potency [5] | Potency [6] | Potency [7] | Potency [8] | Potency [9] | Potency [10] | Potency [11] | Potency [12] | Potency [13] | Potency [14] | Potency [15] | Potency [16] | Potency [17] | Potency [18] | Potency [19] |
| --- | --- | --- | --- | --- | --- | --- | --- | --- | --- | --- | --- | --- | --- | --- | --- | --- | --- | --- | --- |
| OCC1CO1 (stereo not given) | inactive | inactive | inactive | inactive | inactive | inactive | 41.5 µM (active) and inactive | inactive | inactive | inactive | inactive | inactive | inactive | inactive | inactive | inactive | inactive | inactive | – |
| CSc1nnc(C(C)(C)C)c(=O)n1N | inactive | inactive | inactive | inactive | inactive | inactive | inactive | inactive | inactive | – | inactive | inactive | inactive | inactive | inactive | inactive | inactive | inactive | – |
| OC(c1ccc(Cl)cc1)(c1cncnc1)c1ccccc1Cl (stereo not given) | inactive | inactive | inactive | inactive | inactive | inactive | inactive | inactive | inactive | inactive | inactive | inactive | inactive | – | 69.8 µM (active) | – | inactive | inactive | inactive |
| O=C(Cl)OCCOCCOC(=O)Cl | inactive | inactive | inactive | inactive | inactive | inactive | – | inactive | inactive | inactive | inactive | inactive | inactive | inactive | inactive | inactive | – | inactive | inactive |
| CCCCCCCCCCn1cc[n+](C)c1 | inactive | inactive | inactive | inactive | inactive | 46.2 µM (active) and inactive | 36.7 µM (active) and inactive | – | – | inactive | – | inactive | – | – | inactive | inactive | inactive | inactive | inactive |
| CC(C)OC(=O)Cc1ccccc1 | inactive | inactive | inactive | inactive | inactive | inactive | – | inactive | inactive | – | inactive | inactive | inactive | inactive | inactive | – | inactive | inactive | inactive |
| O=C(O)CC(O)(CC(=O)O)C(=O)O | inactive | inactive | inactive | inactive | inactive | inactive | – | inactive | inactive | – | – | – | inactive | inactive | inactive | – | inactive | inactive | – |
| CCCC[n+]1cccc(C)c1 | – | inactive | inactive | inactive | inactive | inactive | inactive | inactive | inactive | inactive | inactive | inactive | inactive | inactive | inactive | inactive | inactive | inactive | inactive |
